Bioassay records deposited in PubChem by National Center for Advancing Translational Sciences (NCATS).
Hits are enriched below; roughly 3% of the tested compounds scored in any of these assays.
SNCA viab count – counter-screen for SNCA expression inhibitors: cell viability; HEK-293-SNCA-luc viability, GF-AFC fluorescence, 24 h; Potency, µM (doses to about 57.1 µM), hits mostly cytotoxic; actives 0.12% (n = 150,000); note: nearly all actives have a fitted effect of over 30% in size
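HEK-293-SNCA-luc cells (1500/well) plated 24 h, then exposed 24 h to a dilution series; GF-AFC added 30 min at 37C, fluorescence 405/540 nm; normalised to medium-only and DMSO wells, Hill fit.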
KDM5B inh – blocks human KDM5B histone demethylase activity | Q9UGL1 | KDM5B demethylase, FDH-coupled NADH fluorescence (FDH is formaldehyde dehydrogenase) | Potency, µM (titrated, usually from 57.7 µM), actives largely listed as inhibitors | actives 2.6% (n = 220,000); note: nearly all actives have a fitted effect of over 70% in size
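Here, H3K4me3 peptide (12.5 µM in substrate mix) is demethylated by KDM5BΔAP, 200 nM final, after 10 min compound exposure. Formaldehyde product is coupled through FDH (0.25 U/mL in mix) to NADH fluorescence; 30-min ΔRFU feeds dose-response curves.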
SNCA expr inh – reduces expression of the alpha-synuclein gene | HEK-293 SNCA-luciferase knock-in, luminescence, 24 h | Potency, µM (highest dose often 57.2 µM), most hits filed as inhibitors | actives 0.17% (n = 140,000) | AID 1671194; note: nearly all actives have a fitted effect of over 45% in size
IP6K1 inhibitor – inhibitors of human IP6K1; Q92551; IP6K1 kinase, ADP-Glo luminescence, 2 h; active compounds read low; activity change, % (series mostly up to about 58 µM); actives 0.81% (n = 140,000); AID 1645851; in the data active = activity change below about -25%
Target sequence (Q92551 whole entry, looked up): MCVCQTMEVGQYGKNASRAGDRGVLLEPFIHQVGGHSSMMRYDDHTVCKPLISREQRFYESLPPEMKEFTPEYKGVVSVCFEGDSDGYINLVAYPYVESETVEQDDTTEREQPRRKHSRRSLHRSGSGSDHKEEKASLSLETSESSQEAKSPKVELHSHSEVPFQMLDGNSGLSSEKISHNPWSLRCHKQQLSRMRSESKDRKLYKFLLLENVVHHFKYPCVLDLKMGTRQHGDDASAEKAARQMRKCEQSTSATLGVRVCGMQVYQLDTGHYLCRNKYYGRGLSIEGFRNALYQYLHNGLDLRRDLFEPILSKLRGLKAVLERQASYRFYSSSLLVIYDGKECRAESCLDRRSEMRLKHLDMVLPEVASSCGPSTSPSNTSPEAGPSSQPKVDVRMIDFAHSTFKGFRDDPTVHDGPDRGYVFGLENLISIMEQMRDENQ
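ADP-Glo luminescence measures ADP made by human IP6K1 during a 2 h RT reaction with ATP/IP6 (mix at 1.3 mM/130 uM); top library doses 57.5 and 19.1 uM final.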
Hits are given with their value; 0 = inactive; ? = inconclusive; - = not tested or not shown; [ ] = remark or other dose. Unless noted, calls come from the whole dose curve; as a rule, active = well fitted curve in the direction sought with a large enough effect; inconclusive = small, poorly fitted or top-dose-only effect, or another doubt; inactive = no such curve, though single readings can be large; an effect the other way counts as inactive or inconclusive.

SMILES	SNCA viab count	KDM5B inh	SNCA expr inh	IP6K1 inhibitor
COc1ccc2c(c1)CN(Cc1ccccc1)C(=O)CCN2C(=O)C1CCC1	-	-	-	0
COc1cc(C(=O)O)ccc1NC(=O)C1NC(CC(C)(C)C)C(C#N)(c2ccc(Cl)cc2F)C1c1cccc(Cl)c1F (stereo unspecified)	?	-	-	0
COCCNC(=O)c1noc(-c2ccc[nH]c2=O)n1	0	28µM	0	0
C=C(C)CNC(=O)CC1COc2ccc(C(=O)NCCOC)cc2N1C (stereo unspecified)	0	?	0	0
CCOCCNC(=O)c1cc(-c2cccc(C(F)(F)F)c2)c2cccn2n1	0	-	0	0
CC(C)Cc1cc(C(=O)N[C@H](C2CCNCC2)C2CC(O)C2)nc(N)n1 (stereo partly specified)	0	22µM	0	0
O=C1CN(S(=O)(=O)c2ccccc2)CC2(CCCCC2)N1CC1CC1	0	-	0	0
O=C1CC2(CCN(CC3CCNC3)C2)Nc2ccccc2N1 (stereo unspecified)	0	112µM	0	0
COc1ccc(S(=O)(=O)NCc2nc3nc(C)cc(C)n3n2)cc1	0	0	0	0
COc1cccc(CN2CCC3(CC2)NCCc2c3[nH]c3ccccc23)c1	0[12.5 µM]	0	0	0
COc1ccc(-c2nc3c([nH]2)CC(C)(C)CNC3=O)cc1OC	0	32µM	0	0
CC(C)(Oc1nn(CC2CC2)c2ccc(CN3CCCC3)cc12)C(=O)Nc1cccnc1	0	28µM	0	0
Cc1ccc(Nc2ccnc(N3CCCC(C(=O)NCc4ccccc4F)C3)n2)cc1 (stereo unspecified)	0[12.5 µM]	-	?	0
CCOC(=O)c1ccc(N2C(=O)c3n[nH]c(-c4cccs4)c3C2c2cccc(OC)c2)cc1 (stereo unspecified)	0	?	18µM	0
O=C(CNC(=O)c1ccc(-c2cnc3ccccc3c2)cc1)NCc1ccccc1	-	-	-	0
COc1ccc2cc(CN3CCC(CO)CC3)c(-c3ccc(Cl)cc3)nc2c1	0	?	?	0
N#CC1CCN(C(=O)C2CCCCN2Cc2ccc(-c3ccsc3)cc2)CC1 (stereo unspecified)	0	-	0	0
COc1ccccc1-c1cc(C(=O)NCc2cccnc2)c2c(c1)N(C)CCO2	0	40µM	0	0
COCCN(C)C[C@@H]1CN(C(=O)c2cnc(SC)nc2)C[C@@H]1CO	0	0	0	0
NC(=O)COc1cccc(C(=O)N2CCC3(CC2)OCCCC3O)c1 (stereo unspecified)	0	0	0	0
COc1ccc(N(Cc2ccccc2)C(=O)c2nc(S(C)(=O)=O)ncc2Cl)cc1	6.3µM	?	?	-26
O=C(NC1CCCN(c2ccnc3ccnn23)C1)c1cccc(Cl)c1 (stereo unspecified)	0	-	0	0
COCC(=O)NC1CCN(c2nc3ncccc3o2)CC1	0	32µM	0	0
CCCCn1c(=O)c(C(=O)NCC2CCCCC2)nc2cccnc21	0	-	0	0
Oc1ccc(-c2nc(C3CC3)nc3c2CN(Cc2cccc4ccccc24)CC3)cc1	?	-	?	0
SMILES	SNCA viab count	KDM5B inh	SNCA expr inh	IP6K1 inhibitor
COc1ccccc1-c1nc(-c2c(C)noc2C)cc2cc(CN(C)C)oc12	0	35.5µM	0	0
CNC(=O)c1ccc2c(c1)C1(CCN(CC3CC3)C1)CN2Cc1ccccc1 (stereo unspecified)	0	35.5µM	0	0
CC(=O)N1CCC(Nc2ncccc2-c2cc(-c3ccccc3)nc3c(C)noc23)CC1	0	20µM	0	0
COc1ccc(-c2cc(C(=O)NCC[S+](C)(=O)[O-])c3c(c2)N(C)CCO3)cn1	0	32µM	0	0
O=C(NC1CCN(c2nnc3ccccn23)CC1)c1ccc(Cl)s1	?	25.1µM	0	0
O=C1Nc2ccc(-c3cccc(C(F)(F)F)c3)cc2C(=O)N2CCN(C(=O)c3ccco3)C[C@@H]12	0	35.5µM	0	0
O=C1Nc2ccc(-c3cccc(C(F)(F)F)c3)cc2C(=O)N2CCN(C(=O)NC3CCCCC3)C[C@H]12	0	?	?	0
C[C@@]12CO[C@H](c3ccccc3)C[C@@H]1C[C@H](N1CCN(Cc3ccnc4ccccc34)CC1)C2	-	-	-	0
CS(=O)(=O)c1ccc(-c2nc(C(=O)NCc3cccnc3)n3ccncc23)cc1	?	10µM	0	0
Cn1ncc2c(C(=O)NC3CCC3)cc(-c3ccc(F)cc3)nc21	-	-	-	0
CC(C)c1nc2c(c(-c3ccc(Cl)cc3)n1)CCN(Cc1ccsc1)CC2	0	?	?	0
Cc1nn(-c2ccccc2)c2c1C(C)N(C1CN(C(=O)Nc3ccccc3F)C1)C2=O (stereo unspecified)	-	-	-	0
COc1ccc2c(c1)CCN=C2C[C@H]1CN(S(C)(=O)=O)CC[C@H]1CC(=O)O	0	?	0	0
CC#CCn1cc2c3c(cccc31)[C@H](CC(C)C)N[C@H](C(=O)NCCNC(C)=O)C2	0	31.6µM	0	0
COCCN(C)C[C@@H]1CN(c2cc(C)c3ccc(SC)cc3n2)C[C@@H]1CO	?	28µM	0	0
COc1ccccc1CCC(=O)NC(C)C(=O)N1CCN(c2ccccn2)CC1 (stereo unspecified)	0	25.1µM	0	0
CN(C)c1cccc(C(=O)NC2CCCN(c3cc(-c4ccc(Cl)cc4)[nH]n3)C2)c1 (stereo unspecified)	?	?	0	0
CCN(CC)C(=O)[C@@H]1C[C@@H](NC(=O)c2ccn(CC)c(=O)c2)CN1C(C)=O	0	28.2µM	0	0
Cc1ccc2[nH]c(=O)c(CCC(=O)N(C)Cc3cn(C)nc3C)cc2c1	0	32µM	0	0
O=C(CCC1CCCC1)NCc1nnc2c(-c3nc(C4CC4)no3)cccn12	0	11µM	0	0
CCC(C)S(=O)(=O)c1oc(-c2ccc(F)cc2)nc1S(=O)(=O)c1ccc(F)cc1 (stereo unspecified)	28.2µM	?	?	0
Cc1ccc(CNC(=O)c2c(C)sc3ccn(CC(C)C)c(=O)c23)o1	0	25µM	0	0
Cc1noc(C)c1S(=O)(=O)N1CCc2nc3cc(-c4ccccc4)[nH]n3c(=O)c2C1	0	28µM	?	0
Cc1nn(-c2ccccc2)c2c1C(C(C)C)N(C1CCCN(C(=O)Cc3cccc(Cl)c3)C1)C2=O (stereo unspecified)	-	-	-	0
O=C(C[C@@H]1CCNC[C@@H]1Cc1cc(-c2ccc(F)cc2)on1)Nc1ccccc1	?	0	0	0
CN(C)C[C@@H]1CN(c2ncccn2)C[C@H]1NC(=O)c1cnn(C)c1	0	28.2µM	0	0
Cc1ccc(NC(=O)c2cc3n(n2)CC(c2ccc(Cl)cc2)OC3)c(Cl)c1 (stereo unspecified)	0	17.8µM	0	0
NC(=O)Cn1ccc2cc(OCC3CCN(C(=O)C4CC4)CC3)cnc21	0	35µM	?	0
CCCCOc1ccccc1C1CC(=O)Nc2cc(OC)c(OC)cc21 (stereo unspecified)	0	0	0	0
